{"source": "PubChem BioAssay AID651871", "about": "(Sanford-Burnham Center for Chemical Genomics, 2012)", "note": "“And” between values parts separate entries of the source, which are not always exact repeats. Equal entries are not always repeated.", "data": [{"system": "HL-1", "assay": "protection of cardiomyocytes from stress damage, SAR follow-up, cell-based, panel, H9c2 and HL-1, ATP luminescence, set 2 (AID 651871);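 also: cells exposed to stressor for 2 h before ATP readout; reference of the scale not given here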", "conditions": "H9c2/HL-1 cardiomyocytes, 2-deoxyglucose stress, with 2-deoxyglucose, run 10, at 79 µM (top of the series)", "values": [{"smiles": "COc1ccc2nc(-c3cc(OC)c(OC)c(OC)c3)cc(C(=O)NCC(=O)Nc3ccc(C(C)=O)cc3)c2c1", "activity (protection/inhibition)": "56%"}, {"smiles": "COc1ccc2c(c1OC)C(=O)N1c3ccccc3C(=O)N(Cc3cccc(Cl)c3Cl)C21", "note": "(stereo not drawn)", "activity (protection/inhibition)": "36.7% and -11.3%"}, {"smiles": "CCOC(=O)c1cccc(NC(=O)CNC(=O)c2cc(-c3cc(OC)c(OC)c(OC)c3)nc3ccccc23)c1", "activity (protection/inhibition)": "98.6%"}]}]}
